Measurements from PubChem BioAssay (NCI).
Compounds without any hit were thinned out: in the full panel of roughly 83,000, 20% have a hit.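 Growth was measured after 48 h exposure to one concentration of compound in 96-well plates. Values under 10 count as active.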 Values without a mark were called inactive. Calls of active or inactive are those of the source.

What was measured:
Assay in all cases: NCI-60 one-dose screen, 48 h (100 = growth as untreated, 0 = no growth, -100 = all killed)
Conditions in all cases: 10 µM unless noted
NCI-H23 lung = test system: NCI-H23 lung
NCI-H322M lung = test system: NCI-H322M lung
HOP-62 NSCLC = test system: HOP-62 NSCLC
NCI-H460 lung = test system: NCI-H460 lung
HOP-92 NSCLC = test system: HOP-92 NSCLC
NCI-H522 lung = test system: NCI-H522 lung
A549/ATCC NSCLC = test system: A549/ATCC NSCLC
786-0 renal = test system: 786-0 renal
COLO 205 colon = test system: COLO 205 colon
DU-145 prostate = test system: DU-145 prostate
K-562 leukemia = test system: K-562 leukemia
MALME-3M melanoma = test system: MALME-3M melanoma
MDA-MB-231 breast = test system: MDA-MB-231 breast
RXF 393 renal = test system: RXF 393 renal
SF-268 CNS = test system: SF-268 CNS
SF-295 CNS = test system: SF-295 CNS
SF-539 CNS = test system: SF-539 CNS
UACC-257 melanoma = test system: UACC-257 melanoma
M14 melanoma = test system: M14 melanoma
HCT-15 colon = test system: HCT-15 colon

SMILES	growth (NCI-H23 lung)	growth (NCI-H322M lung)	growth (HOP-62 NSCLC)	growth (NCI-H460 lung)	growth (HOP-92 NSCLC)	growth (NCI-H522 lung)	growth (A549/ATCC NSCLC)	growth (786-0 renal)	growth (COLO 205 colon)	growth (DU-145 prostate)	growth (K-562 leukemia)	growth (MALME-3M melanoma)	growth (MDA-MB-231 breast)	growth (RXF 393 renal)	growth (SF-268 CNS) [%]	growth (SF-295 CNS)	growth (SF-539 CNS)	growth (UACC-257 melanoma)	growth (M14 melanoma)	growth (HCT-15 colon)
O=c1oc2ccc(Cl)cc2c(=O)n1-c1ccc(F)cc1F	7.47% (active)	3.62% (active)	4.11% (active)	7.56% (active)	-22.9% (active)	-23% (active)	4.94% (active)	9.41% (active)	64.9%	18.7%	9.99% (active)	-23.8% (active)	4.44% (active)	2.26% (active)	12.3	-7.12% (active)	13.2%	-13.1% (active)	20.3%	13.5%
COc1ccc(OC)c(NC(=O)/C(C#N)=C/c2ccco2)c1	96.6%	99.8%	90.8%	107%	51.1%	45.5%	93.8%	100%	92.8%	116%	88.5%	80.3%	85.1%	113%	105	98%	94.7%	90.7%	99.2%	91.2%
CCOc1cc(Cl)c(C(C)NC(=O)c2cccc(OC)c2)cc1OCC (stereo not given)	4.89% (active)	127%	-11.2% (active)	13.6%	-46.3% (active)	-76.1% (active)	17.3%	-74.9% (active)	-84.8% (active)	-21.7% (active)	-25.7% (active)	-70.4% (active)	-7.72% (active)	-95.8% (active)	11.3	111%	7.13% (active)	-70.3% (active)	-46.4% (active)	3.34% (active)
CCCCC1CCc2cccc3c(SCC(=O)N(C)c4ccc(Cl)cc4)cc[n+]1c23 (stereo not given)	98.9%	110%	107%	109%	127%	97.5%	106%	106%	108%	108%	91.5%	106%	109%	128%	113	106%	110%	110%	105%	110%
Cc1ccc2cc3c(N)c4c(C)ccc(C)c4nc3nc2c1	89.4%	72.4%	76.3%	53%	29.4%	-23.9% (active)	45.1%	54.2%	-53.3% (active)	80.5%	-18.6% (active)	-77% (active)	7.18% (active)	45.1%	17.4	-45.8% (active)	-68% (active)	-78.8% (active)	-79.1% (active)	10.8%
CCOC(=O)c1cc2c(n1Cc1cc(OC)cc(OC)c1)-c1oncc1CCC2	23.7%	28%	50.4%	6.91% (active)	57.5%	-19.1% (active)	26.6%	41.9%	-54.8% (active)	15.6%	7.66% (active)	8.25% (active)	15.5%	18.6%	33.5	-16.6% (active)	2.3% (active)	52.9%	25.3%	24.2%
Cc1ccc2cccc(Oc3ccc(Nc4ncnc5onc(-c6ccccc6)c45)cc3)c2n1	87.9%	88.2%	90.4%	73.5%	26.3%	72.2%	80.6%	101%	59.1%	94.4%	76.7%	84.1%	72.2%	82.8%	91.4	88.1%	79.8%	89%	84%	43.4%
O=c1oc2ccc(F)cc2c(=O)n1-c1ccc(Cl)cc1F	4.57% (active)	7.62% (active)	-5.38% (active)	3.17% (active)	-14.3% (active)	-16.9% (active)	3.43% (active)	1.85% (active)	11.7%	17.1%	7.39% (active)	-19.6% (active)	-17.2% (active)	-2.79% (active)	12.7	-28.5% (active)	4.31% (active)	-17.4% (active)	5.11% (active)	7.49% (active)
O=C1/C(=C/c2ccc(O)cc2)COc2ccc(O)cc21	92.2%	98.2%	114%	105%	124%	87.7%	107%	109%	114%	104%	55.9%	100%	107%	125%	101	107%	98.1%	104%	102%	75.9%
O=C(N/N=C/c1ccccc1Cl)C(=O)Nc1cccc(C(F)(F)F)c1	105%	108%	106%	99.4%	92.2%	105%	88.8%	103%	113%	101%	85.3%	111%	99.3%	97.9%	105	87.7%	102%	103%	105%	97.1%
NC1(N2SC(S)=C3CCCC=C32)CCCCC1	105%	99.8%	101%	107%	96.6%	81.9%	100%	106%	107%	98.3%	84.9%	102%	107%	129%	96.3	115%	104%	99.8%	101%	108%
COc1cc2cc3c(=O)n4c(cc5cc(OC)ncc54)c(=O)n3c2cn1	101%	97.4%	95.3%	107%	114%	99.2%	102%	99.1%	114%	106%	102%	93.1%	109%	106%	102	87.7%	106%	110%	105%	106%
NC1C(N)C(N)C1N (stereo not given)	102%	99.7%	104%	113%	79.6%	91.5%	99.8%	105%	107%	134%	99.5%	114%	94.2%	125%	109	126%	100%	101%	101%	109%
Clc1ncccc1Nc1ccc2nnc(-c3ccncc3)n2n1	93.2%	106%	102%	103%	110%	-58.6% (active)	102%	101%	109%	107%	66.8%	98.5%	105%	114%	93.3	105%	99.7%	102%	98.6%	87.1%
COc1ccc(C2C3=C(COC3=O)N(CCO)c3cc4c(cc32)CCC4)cc1 (stereo not given)	87.2%	96.2%	51.5%	25.9%	70.8%	37.8%	46.6%	54.8%	52.1%	78.5%	24%	64.7%	70.9%	30.5%	74.5	16.3%	57.2%	57.1%	38%	37.3%
CCOc1ccc(-c2nonc2NC(=O)c2cccc(C)c2)cc1OCC	78.9%	93.1%	96.9%	55.9%	-8.71% (active)	84%	65.4%	73.9%	36.8%	80.5%	11%	59.6%	76.5%	65.3%	84.1	27.8%	80.8%	89.4%	71.3%	65.2%
